# ELG1 genotoxic: genotoxicity induction in ELG1-luciferase HEK293T cells | Potency, µM (top dose mostly 46 µM), hits mostly activators | HEK293T ELG1-luciferase reporter, luminescence, 16 h | 1.3% of 330,000 active | AID 504466; also: nearly all actives have a fitted effect of over 60% in size
#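 ELG1-luciferase HEK293T cells, 2,000/well; compound pinned in; 16 hr, 37 °C, 5% CO2; ONE-Glo, 30 min RT; luminescence on CCD imager.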
# Rab9 promoter act: activators of Rab9 promoter; Huh7 Rab9 promoter-luciferase reporter, luminescence, 24 h; Potency, µM (series often up to 9.22 µM), actives largely listed as activators; 2.8% of 320,000 active; also: nearly all actives have a fitted effect of over 60% in size
#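 Huh7 reporter line, Rab9 promoter upstream of luciferase. Compound exposure 24 h at 37 °C in reduced-serum medium with 10% FBS. Read-out: luminescence.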
# NPC1 promoter act: activators of NPC1 promoter | 2.4% of 320,000 active | Huh7 NPC1 promoter luciferase reporter, 24 h | Potency, µM (top dose mostly 9.22 µM), most hits filed as activators; also: nearly all actives have a fitted effect of over 60% in size
#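 Quantitative HTS used a cell-based reporter: Huh7 cells stably bearing the NPC1 promoter upstream of luciferase were treated with compounds for 24 h, and promoter activation was read as luminescence.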
# FLuc modulator: firefly luciferase modulation, counter-screen for miR-21 project; 6.9% of 360,000 active; P08659; AID 588342; Potency, µM (top dose mostly 57.5 µM), hits mostly inhibitors; purified FLuc, Km substrates, luminescence inhibition; also: nearly all actives have a fitted effect of over 55% in size
# Target sequence (P08659 whole entry, looked up): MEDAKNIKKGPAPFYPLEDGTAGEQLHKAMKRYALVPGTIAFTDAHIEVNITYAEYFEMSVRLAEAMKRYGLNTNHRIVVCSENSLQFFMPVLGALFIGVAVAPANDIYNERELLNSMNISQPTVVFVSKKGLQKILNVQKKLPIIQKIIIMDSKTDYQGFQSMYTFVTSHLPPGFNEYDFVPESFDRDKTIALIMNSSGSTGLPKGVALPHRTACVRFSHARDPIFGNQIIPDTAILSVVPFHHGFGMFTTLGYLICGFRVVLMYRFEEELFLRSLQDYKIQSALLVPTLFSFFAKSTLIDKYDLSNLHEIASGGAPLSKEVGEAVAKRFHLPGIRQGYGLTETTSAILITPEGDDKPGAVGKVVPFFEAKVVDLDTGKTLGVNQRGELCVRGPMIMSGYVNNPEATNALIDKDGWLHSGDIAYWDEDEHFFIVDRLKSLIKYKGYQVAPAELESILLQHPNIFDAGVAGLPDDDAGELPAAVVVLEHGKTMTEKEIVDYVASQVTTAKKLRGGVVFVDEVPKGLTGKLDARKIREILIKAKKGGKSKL
#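 Purified P. pyralis luciferase, 10 nM final, with Km-level 10 uM D-luciferin and 10 uM ATP in 50 mM Tris acetate pH 7.5, 10 mM Mg acetate, 0.01% Tween-20, 0.05% BSA; 6-point qHTS titration about 60 µM downward; luminescence read.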
# SMN2 splice enh: increases expression of the SMN2 splice variant; HEK293 SMN2-luciferase splicing reporter, luminescence, 30-36 h; Potency, µM (titrated, usually from 46.1 µM), usual class: activators; 2.8% of 210,000 active; also: nearly all actives have a fitted effect of over 55% in size
#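 HEK293 cells carry an SMN2 […]–luciferase reporter in which exon 7 inclusion puts luciferase in frame. Cells were plated 10-12 h before compound addition, then incubated 30-36 h at 37C. ONE-Glo luminescence was read; sodium butyrate at 4.5 mM final served as control.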
# Luc counter: Kinase-Glo luciferase inhibition (counter-screen) | Kinase-Glo luciferase, ATP luminescence, 8 min | 0.28% of 200,000 active | Potency, µM (doses to about 38.3 µM), actives largely listed as inhibitors | Q27757; also: nearly all actives have a fitted effect of over 60% in size
#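 Substrate mix (final 50 mM imidazole pH 7.2, 50 mM KCl, 7 mM MgCl2, 10 uM ATP, 0.01% Tween 20, 0.05% BSA) plus pin-tool compound, then Kinase-Glo detection mix; 8 min ambient, luminescence read.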
# A number is an active result; 0 = inactive; ? = inconclusive; - = not tested or not shown; [ ] = dose if it differs, or a comment. Hits are enriched below; roughly 7.3% of the tested compounds scored in any of these assays. Calls follow the shape of the dose curve; as a rule, active = well fitted curve in the direction sought with a large enough effect; inconclusive = small, poorly fitted or top-dose-only effect, or another doubt; inactive = no such curve, though single readings can be large; an effect the other way counts as inactive or inconclusive.
SMILES,ELG1 genotoxic,Rab9 promoter act,NPC1 promoter act,FLuc modulator,SMN2 splice enh,Luc counter
Cc1cc(OCCn2cc(C(=O)c3cccs3)c3ccccc32)ccc1Cl,-,-,-,0,0,-
COc1cccc([C@@H]2Oc3ccc(OC)cc3[C@H](O)[C@H]2O)c1,-,-,-,-,0,0
O=C(Nc1nc2cc3c(cc2s1)OCCO3)c1ccc([N+](=O)[O-])o1,9.2µM,1µM,0.89µM,1.2µM,-,-
Cc1ccc(-n2c(=O)c3sccc3n(Cc3cc(=O)n4ccccc4n3)c2=O)cc1F,0,0,0,0,0,0
CC1CCc2c(sc(/N=C/N(C)C)c2C#N)C1 (configuration not stated),?,4.5µM,0,15µM,0,0
CN1C(=O)CSc2ccc(NC(=O)Nc3ccccn3)cc21,0,2.8µM,?,3µM,?,0
O/N=C\c1ccc(-c2ccccc2)o1,0,0,0,13µM,13µM,0
COc1ccc2nc(-c3ccccc3)cc(C(=O)OCC(=O)N3CC(C)OC(C)C3)c2c1 (configuration not stated),0,0,0,19µM,-,-
Cc1nc2ccc([N+](=O)[O-])cc2[nH]1,0,0,0,0,0,0
COc1ccc(/C=C/C(=O)NC(=S)N2CCOCC2)cc1,?,1.6µM,3.5µM,11µM,-,-
CCOc1ccccc1CNC(=O)c1ccc(N2Cc3ccccc3Oc3ncccc32)s1,-,-,-,0,-,-
COc1ccc(CNC(=O)Cn2c(=O)oc3cc(S(=O)(=O)N4CCCCCC4)ccc32)cc1,-,-,-,0,-,-
N/C(=N\OC(=O)/C=C/c1ccccc1)c1ccccc1,8.2µM,?,?,1.51µM,-,?
O=C1CC(c2cccc(Cl)c2Cl)c2cc3c(cc2N1)OCCO3 (configuration not stated),-,-,-,0,0,-
O=C1CCCc2nc(N3CCCCC3)sc21,21µM,0,0,?,?,0
COc1ccc(/C=N/NC(=O)c2ccccc2O)cc1COc1ccccn1,0,0,0,0,-,-
COc1ccc(-n2c(=O)c3c(c4cc(OC)ccc4n3C)n(Cc3cc(C)ccc3C)c2=O)cc1,-,-,-,0,-,-
CSc1ccccc1NC(=O)Nc1ccc(Cl)cc1,?,?,?,11µM,0,0
Nc1n[nH]c(N)c1N=Nc1cccc(F)c1,0,0,0,24µM,0,0
CCCCOc1ccc(C(=O)NCc2nnnn2-c2ccc(C)c(C)c2)cc1,-,-,-,0,-,-
Cc1ccc(OCCSc2nc3ccccc3n2CC(=O)N2CCOCC2)c(C)c1,-,-,-,0,-,-
COc1ccccc1-c1cnn2c(NCc3ccccc3)cc(C)nc12,0,0,0,17µM,-,-
Cc1ccccc1NC(=O)CC(=O)c1ccccc1,0,?,0,?,-,-
COc1ccc2nc(SCC(=O)Nc3ccc4c(c3)OCCO4)[nH]c2c1,?,0,0,13µM,0,0
CCOc1ccc(CC(=O)NNC(=O)NC2CCCCC2)cc1,0,0,0,0,0,0
SMILES,ELG1 genotoxic,Rab9 promoter act,NPC1 promoter act,FLuc modulator,SMN2 splice enh,Luc counter
Cc1ccc(S(=O)(=O)Nc2cc3c(cc2C)n(C)c(=O)c(=O)n3C)c(C)c1,-,-,-,0,-,-
Cn1c(SCc2c(F)cccc2Cl)nnc1-c1cccs1,13µM,2.24µM,?,15.1µM,20µM,0
O=c1[nH]c(CSc2ccccn2)nc2ccccc12,?,2.82µM,2.51µM,13.5µM,11.2µM,0
COc1cc(/C=C/C(=O)c2ccc3c(c2)OCO3)cc(Cl)c1O,0,0,0,8.5µM,-,-
Cn1c2ccccc2c2nnc(SCC(=O)Nc3cccc(O)c3)nc21,0,0,0,6.75µM,-,-
Cc1ccc(NCCC(=O)c2cccs2)cc1C,?,?,0,3.4µM,?,0
COc1ccc(C)cc1NC(=O)Nc1ccccc1OCc1cc(=O)n2ccccc2n1,-,-,-,0,-,-
Cc1ccn2c(Nc3ccc4c(c3)OCO4)c(-c3ccco3)nc2c1,-,-,-,6µM,0,-
Cc1ccc(S(=O)(=O)c2cnc(SCC(=O)Nc3ccc4c(c3)OCCO4)[nH]c2=O)cc1Cl,-,-,-,11µM,-,-
Cc1nc(NC(=O)c2cc3c(s2)CCCCC3)sc1C(=O)N(C)C,?,?,?,13.5µM,?,0
O=C(Nc1n[nH]c(C2CCCCC2)n1)C1CCCCC1,21µM,0,0,0,0.11µM,0
CCOc1ccc(NC(=O)/C=C\C(=O)N(c2ccc(C(C)C)cc2)C(C(=O)NCc2ccco2)c2ccc(F)cc2)cc1 (configuration not stated),-,-,-,0,-,-
Cc1cccc(CCNc2ncnc3onc(-c4ccc(Cl)cc4)c23)c1,-,-,-,0,0,-
COc1ccc2c(c1)CCc1c(C(=O)Nc3ccc(F)c(Cl)c3)noc1-2,-,-,-,0,0,-
COc1ccc(Nc2c3c(nc4ccc(NC(=O)c5cc(Cl)ccc5OC)cc24)CCCC3)cc1OC,-,-,-,0,0,-
O=C(Nc1ccc(F)cc1)Nc1ccc(N2CCOCC2)c2nonc12,?,2.2µM,?,?,?,0
CCS(=O)(=O)N1Cc2ccccc2CC1C(=O)Nc1ncc(C)s1 (configuration not stated),?,?,0,?,13µM,0
Fc1cccc2sc(Nc3nnc(-c4ccccc4)o3)nc12,?,3.16µM,2.51µM,3.01µM,3.16µM,0
CCCN(CCC)C(=O)Cn1c(=O)n(-c2ccc(CC)cc2)c(=O)c2ccc(C(=O)NCCc3ccccc3)cc21,-,-,-,0,0,-
Cc1cc(F)ccc1NC(=O)c1sc2nc(-c3cccs3)ccc2c1N,-,-,-,0,10µM,-
Cc1ccc(OC(C)C(=O)O)cc1C (configuration not stated),0,0,0,0,0,0
COc1ccc(S(=O)(=O)Nc2cc(-c3cn4cccc(C)c4n3)ccc2C)cc1C,-,-,-,?,0,-
Cc1ccc(NC(=O)CN(CCc2ccccc2)S(=O)(=O)c2ccccc2)c(C)c1,-,-,-,0,0,-
O=C(CSc1nnc(-c2ccccc2)o1)NCC1CCCCC1,0,0,0,0,0,0
CCOC(=O)c1[nH]c(C)c(CCC(=O)Nc2c(C)cc(C)cc2C)c1C,-,-,-,0,-,-
